Source: PubChem BioAssay
TDP1 cell CPT: growth inhibition of DT40 Tdp1-/-;hTDP1 cells with camptothecin (screen for TDP1 inhibitors) | chicken DT40 Tdp1-/-;hTDP1 cells + 20 nM CPT, ATP luminescence, 48 h | Potency, µM (top dose mostly 46.2 µM), without a hit: at the top dose activity change, negative = growth inhibition, usual class: inhibitors | 420,000 compounds, 12% hits | AID 686979; note: nearly all actives have a fitted effect of over 55% in size
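Chicken DT40 Tdp1-/- cells stably complemented with human TDP1 were seeded at 400 cells/well in medium containing 20 nM camptothecin, exposed to pin-transferred compounds, and grown at 37 °C for at least 48 hr. Viability was read as ATP luminescence.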
HT1080-NT tox: kills 2HG-producing HT-1080-NT fibrosarcoma cells | Potency, µM (series often up to 46.1 µM), inactives show at the top dose activity, negative = less viability, hits mostly cytotoxic | 360,000 compounds, 1.6% hits | HT-1080-NT fibrosarcoma viability, CellTiter-Glo ATP luminescence, 48 h;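 note: NT is the 2HG producing partner of a matched IDH1 knockdown line; 0% = DMSO-treated cells and -100% = media-only wells without cells; nearly all actives have a fitted effect of over 55% in size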
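Viability of the 2HG-overproducing fibrosarcoma line after 48 hours of compound exposure at 37 degrees C was determined by luminescence with CellTiter-Glo, and concentration-effect curves were then fitted and categorized.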
HT1080 IDH1KD tx: HT-1080 IDH1 knockdown cell toxicity (counter line) | Potency, µM (titrated, usually from 46.1 µM), inactives show at the top dose activity, negative = toxicity, most hits filed as cytotoxic | HT-1080 IDH1 knockdown viability, ATP luminescence, 48 h | AID 686971 | 360,000 compounds, 2% hits;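 note: 0% = DMSO wells and -100% = cell-free medium wells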
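Luminescent ATP read-out (CellTiter-Glo, 10 min at room temperature) after 48 h compound exposure at 37 °C gave viability of IDH1-knockdown HT-1080 cells. Activity was normalised to DMSO and cell-free wells, then fitted as concentration-response curves.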
KB-V1 MDR tox: KB-V1 MDR subline cytotoxicity; KB-V1 MDR cells viability, CellTiter-Glo, 72 h; Potency, µM (titrated, usually from 46.1 µM), hits mostly cytotoxic; 400,000 compounds, 3.4% hits; AID 1347076; note: nearly all actives have a fitted effect of over 60% in size
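Cytotoxicity toward P-gp-expressing KB-V1 cells was determined as loss of CellTiter-Glo luminescence after 72 h at 37 degrees C. Compounds were tested in quantitative HTS format across a concentration range, with curves fitted to normalized data.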
DT40 TDP1 no CPT: qHTS for Inhibitors of human tyrosyl-DNA phosphodiesterase 1 (TDP1): qHTS in cells in absence of CPT; DT40 Tdp1-/- hTDP1 cells, no CPT, ATP luminescence, 48 h; Potency, µM (top dose mostly 46.2 µM), inactives show at the highest dose activity change, negative = growth inhibition, hits mostly inhibitors; 420,000 compounds, 15% hits; AID 686978, 2013; note: nearly all actives have a fitted effect of over 55% in size
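Growth of hTDP1-complemented DT40 Tdp1-knockout cells is measured by ATP luminescence after at least 48 hr compound exposure at 37 °C, with DMSO substituting for the 20 nM CPT used in the parallel screen.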
KB-3-1 tox: kills parental KB-3-1 adenocarcinoma cells; KB-3-1 viability, CellTiter-Glo ATP luminescence, 72 h; Potency, µM (highest dose often 46.1 µM), actives largely listed as cytotoxic; 400,000 compounds, 1.4% hits; note: nearly all actives have a fitted effect of over 60% in size
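Here the drug-naive KB-3-1 line serves as comparator for MDR sub-line selectivity; cells received compound titrations, 72 h at 37 °C, then CellTiter-Glo readout.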
Starred values were filed as active, the others as inactive; i = inactive; ? = inconclusive; / = not tested or not shown. Hits are enriched below; roughly 19% of the tested compounds scored in any of these assays. Calls come from the whole dose curve; as a rule, active = well fitted curve in the direction sought with a large enough effect; inconclusive = small, poorly fitted or top-dose-only effect, or another doubt; inactive = no such curve, though single readings can be large; an effect the other way counts as inactive or inconclusive. Unless noted, % is set by controls: 0 for no effect and ±100 for the full control effect; potency is the fitted concentration of half-maximal effect.

SMILES	TDP1 cell CPT	HT1080-NT tox	HT1080 IDH1KD tx	KB-V1 MDR tox	DT40 TDP1 no CPT	KB-3-1 tox
COc1ccc(-n2c(COc3cccc4ccccc34)nnc2SCC#N)cc1	?	?	?	i	?	?
Cc1ccc(C(=O)COC(=O)C2C3C=CC(C3)C2C(=O)OCC(=O)c2ccc(C)c(C)c2)cc1C (configuration not stated)	?	3%	-1%	16µM*	?	?
CCOC(=O)c1cnn(CCOC(=O)c2ccc(OC)cc2)c1NC(=O)c1ccc(OC)cc1	-26%	-4%	-4%	?	-23%	i
O=C(O)CNC(=O)c1ccc(Oc2c(F)c(F)c(Oc3ccc(C(=O)NCC(=O)O)cc3)c(F)c2F)cc1	-9%	18%	-3%	i	-8%	i
CSc1ccc(NC(=O)N2CCN(c3nc4ccccc4s3)CC2)cc1	?	2%	-5%	2.6µM*	?	?
CC/C(=N\NC(=S)Nc1cccc(C)c1)c1ccccc1	13µM*	24%	16%	i	5.2µM*	i
Cc1ccc(S(=O)(=O)N(C)c2cc(S(=O)(=O)N3CCOCC3)c(C)cc2C)cc1	-24%	10%	6%	?	?	i
COc1cccc(CNC(=O)c2ccc(Cl)c(S(=O)(=O)N3CCOCC3)c2)c1	-12%	-4%	-1%	i	4.1µM*	?
COc1cccc(Nc2nc3ccccc3nc2NS(=O)(=O)c2cccs2)c1	9.2µM*	-19%	-25%	i	10µM*	?
O=C(Nc1ccc(Cl)c(Cl)c1)c1ccc(Cn2cc(Cl)cn2)cc1	?	?	?	i	?	?
COc1cccc(Nc2nc(C)nc3c2oc2ccccc23)c1	?	-10%	?	i	21µM*	i
COc1ccc(-c2n[nH]c(=S)n2-c2ccc3c(c2)OCCO3)cc1	?	2%	3%	i	?	i
O=C(CCn1c(=O)c2cccn2c2cccnc21)NCCCN1CCN(c2ccc(F)cc2)CC1	-19%	-10%	-9%	i	?	i
CNc1cccc(-c2ccccc2CO)n1	-24%	18%	22%	i	-10%	i
CC1=CN2C(=NC(=O)CC2(C)C(=O)N(CC(=O)NC2CCCC2)c2ccccc2C)C=C1 (configuration not stated)	-10%	10%	6%	i	-2%	i
COc1ccc(C)cc1NC(=O)C(=O)NCCc1sc(-c2ccc(Cl)cc2)nc1C	-9%	/	/	i	-27%	i
CC(C)CC1C(=O)N(Cc2cn(CCC3OCCCO3)nn2)CCS(=O)(=O)N1Cc1ccc(-c2ccncc2)cc1 (configuration not stated)	16µM*	0%	1%	i	18µM*	i
OCCCn1c(C2CCCN2c2nc(-c3ccc(F)cc3)cs2)nc2cc(Cl)c(Cl)cc21 (configuration not stated)	?	-21%	-19%	i	16µM*	i
COc1ccc(-c2nc3ccccc3c(=O)n2NC(=S)N(C)C)cc1	12µM*	4%	4%	i	12µM*	i
CCOC(=O)n1c(=O)n(C)c2ccc(Br)cc21	-27%	-1%	12%	?	?	?
Cn1cccc1C(=O)N1CCC2(CC1)CN(c1ccncc1)C2	-21%	/	/	/	?	/
COc1ccc(P(=O)(COc2ccc([N+](=O)[O-])cc2)c2ccc(OC)cc2)cc1	?	-3%	-3%	4.1µM*	?	i
CCCCc1nc2cc(C(=O)N3CCCC3)ccc2o1	-10%	2%	3%	i	-27%	i
COc1cc2c(cc1OC)CN(CC(=O)NC(=O)NC1CCCCC1)CC2	-3%	1%	10%	?	-13%	i
CCCCOc1ccc(S(=O)(=O)Nc2ccc(-c3ccc(N4CCC(C)CC4)nn3)cc2)cc1	12µM*	/	/	i	29µM*	i
SMILES	TDP1 cell CPT	HT1080-NT tox	HT1080 IDH1KD tx	KB-V1 MDR tox	DT40 TDP1 no CPT	KB-3-1 tox
CC(C)OCCCNC(=O)CN1CCN(Cc2ccccc2Cl)C1=O	?	-4%	1%	i	18µM*	i
COc1ccc(CCNC(=O)c2cn3ccc(C)cc3n2)cc1OC	?	-5%	1%	i	16µM*	i
CCOC(=O)CC(=O)CSc1nc2c(c(C)c1C#N)CCC2	15µM*	8%	-16%	i	7.3µM*	i
O=C(COc1ccc(Br)cc1)N1CCOCC1	-11%	-4%	-2%	i	-16%	i
COc1ccc(-n2nnnc2C(C2CC2)N2CCN(C/C=C/c3ccccc3)CC2)cc1 (configuration not stated)	?	-21%	-20%	?	?	i
COc1cc2nc3n(c(=O)c2cc1OC)-c1cc2ccccc2cc1C(=O)NC3Cc1ccccc1 (configuration not stated)	?	-19%	-23%	i	16µM*	i
Cc1cc(C)nc(SCc2ccc(C(=O)N/N=C/c3ccncc3)cc2)n1	-20%	-5%	-10%	i	-23%	i
O=C(COC(=O)CNC(=O)c1ccccc1)NCc1ccc2c(c1)OCO2	1%	-1%	12%	/	4%	/
